# Data published in article PMC7862700, “An all-to-all approach to the identification of sequence-specific readers for epigenetic DNA modifications on cytosine”.
# Assays:
# Assay in all cases: DAPPL (digital affinity profiling via proximity ligation, sequencing); 10 mM Tris-HCl pH 7.5, 50 mM NaCl, 1 mM DTT, 4% glycerol, room temperature, 30 min; GST-TFs on glutathione beads, 16-mer random dsDNA library, 0.1% formaldehyde crosslink after washing; high values mean tight binding
# Conditions in all cases: protein: recombinant; tags: N-terminal GST; dsDNA, one strand shown
# [1] = target: T1, ERF (Homo sapiens, UniProt P50548 1-548)
# T1 sequence: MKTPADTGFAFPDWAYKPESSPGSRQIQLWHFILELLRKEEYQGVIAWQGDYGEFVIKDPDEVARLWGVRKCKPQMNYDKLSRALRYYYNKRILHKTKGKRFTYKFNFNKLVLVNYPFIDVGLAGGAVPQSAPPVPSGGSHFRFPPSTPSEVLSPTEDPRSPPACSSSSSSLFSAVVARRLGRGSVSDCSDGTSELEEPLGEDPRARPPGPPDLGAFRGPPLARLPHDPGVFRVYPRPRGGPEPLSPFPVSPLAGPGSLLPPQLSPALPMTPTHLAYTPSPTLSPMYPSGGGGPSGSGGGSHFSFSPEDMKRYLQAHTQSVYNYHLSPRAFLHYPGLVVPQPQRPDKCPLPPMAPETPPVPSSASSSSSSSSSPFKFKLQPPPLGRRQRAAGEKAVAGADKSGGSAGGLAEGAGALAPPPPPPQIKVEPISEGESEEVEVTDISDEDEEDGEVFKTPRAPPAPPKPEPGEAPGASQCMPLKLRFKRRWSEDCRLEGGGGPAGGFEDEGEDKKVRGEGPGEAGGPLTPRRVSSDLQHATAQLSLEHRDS
# How it was run: (§1)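 Binding signal is given per hexamer as its read frequency for a factor divided by its frequency in the tag-only sample. GST-fused human transcription factors were expressed in yeast, captured on glutathione beads, barcoded with DNA and pooled with that sample, then incubated with 200 nmole of a 16-mer random double-stranded DNA library in Tris/NaCl/DTT/glycerol buffer for 30 min at room temperature. The pools were then washed, crosslinked, proximity-ligated, amplified by PCR and sequenced on an Illumina NextSeq500.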
# [2] = target: T2, ETV3L (Homo sapiens, UniProt Q6ZN32 1-361)
# T2 sequence: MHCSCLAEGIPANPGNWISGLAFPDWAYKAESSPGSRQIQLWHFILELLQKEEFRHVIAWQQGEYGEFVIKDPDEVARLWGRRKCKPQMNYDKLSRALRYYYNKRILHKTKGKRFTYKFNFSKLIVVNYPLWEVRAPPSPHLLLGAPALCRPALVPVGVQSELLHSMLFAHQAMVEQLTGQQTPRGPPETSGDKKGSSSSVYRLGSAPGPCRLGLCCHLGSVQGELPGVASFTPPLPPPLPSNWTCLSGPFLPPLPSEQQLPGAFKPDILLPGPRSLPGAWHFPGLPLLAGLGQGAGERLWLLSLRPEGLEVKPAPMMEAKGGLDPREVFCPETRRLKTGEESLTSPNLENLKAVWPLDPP
# How it was run: as §1
# [3] = target: T3, ETS2 (Homo sapiens, UniProt P15036 1-469)
# T3 sequence: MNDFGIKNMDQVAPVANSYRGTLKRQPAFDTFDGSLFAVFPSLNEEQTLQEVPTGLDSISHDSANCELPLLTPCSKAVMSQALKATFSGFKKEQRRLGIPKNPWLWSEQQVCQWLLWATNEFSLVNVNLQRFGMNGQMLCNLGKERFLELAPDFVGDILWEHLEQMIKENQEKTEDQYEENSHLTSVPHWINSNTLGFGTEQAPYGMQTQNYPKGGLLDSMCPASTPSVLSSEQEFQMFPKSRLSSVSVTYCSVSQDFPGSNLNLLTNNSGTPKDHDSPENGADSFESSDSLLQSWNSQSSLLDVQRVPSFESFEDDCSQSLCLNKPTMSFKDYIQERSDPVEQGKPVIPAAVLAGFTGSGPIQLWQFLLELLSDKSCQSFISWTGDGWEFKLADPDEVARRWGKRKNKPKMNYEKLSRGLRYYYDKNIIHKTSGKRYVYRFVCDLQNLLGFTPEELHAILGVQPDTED
# How it was run: as §1
# [4] = target: T4, SPDEF (Homo sapiens, UniProt O95238 1-335)
# T4 sequence: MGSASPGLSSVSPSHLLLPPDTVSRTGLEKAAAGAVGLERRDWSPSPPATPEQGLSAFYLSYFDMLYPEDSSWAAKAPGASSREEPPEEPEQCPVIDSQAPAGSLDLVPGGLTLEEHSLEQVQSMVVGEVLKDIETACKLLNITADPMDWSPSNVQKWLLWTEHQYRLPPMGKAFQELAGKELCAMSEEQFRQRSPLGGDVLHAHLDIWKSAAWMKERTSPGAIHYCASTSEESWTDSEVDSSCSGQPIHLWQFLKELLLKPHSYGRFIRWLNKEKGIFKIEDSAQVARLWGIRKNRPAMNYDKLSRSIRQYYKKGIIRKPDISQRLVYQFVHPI
# How it was run: as §1
# [5] = target: T5, ETV7 (Homo sapiens, UniProt Q9Y603 1-341)
# T5 sequence: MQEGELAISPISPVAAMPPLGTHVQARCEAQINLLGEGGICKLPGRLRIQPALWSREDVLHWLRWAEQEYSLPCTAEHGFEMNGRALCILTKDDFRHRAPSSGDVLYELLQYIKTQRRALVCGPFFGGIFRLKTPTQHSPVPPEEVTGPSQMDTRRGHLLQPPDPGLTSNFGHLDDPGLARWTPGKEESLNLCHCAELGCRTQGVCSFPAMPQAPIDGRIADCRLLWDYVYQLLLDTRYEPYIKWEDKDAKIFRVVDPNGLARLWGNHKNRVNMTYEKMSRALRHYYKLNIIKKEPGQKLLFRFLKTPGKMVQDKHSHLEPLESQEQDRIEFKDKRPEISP
# How it was run: as §1
# [6] = target: T6, ELF5 (Homo sapiens, UniProt Q9UKW6-2 1-255)
# T6 sequence: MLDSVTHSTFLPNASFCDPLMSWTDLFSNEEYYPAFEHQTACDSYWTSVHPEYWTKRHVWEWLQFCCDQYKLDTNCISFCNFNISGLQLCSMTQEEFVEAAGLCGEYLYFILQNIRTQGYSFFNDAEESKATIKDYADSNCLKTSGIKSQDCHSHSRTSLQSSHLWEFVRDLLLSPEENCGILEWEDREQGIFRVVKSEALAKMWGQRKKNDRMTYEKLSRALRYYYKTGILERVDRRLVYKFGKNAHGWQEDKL
# How it was run: as §1
# [7] = target: T7, ETV3 (Homo sapiens, UniProt P41162-2 1-143)
# T7 sequence: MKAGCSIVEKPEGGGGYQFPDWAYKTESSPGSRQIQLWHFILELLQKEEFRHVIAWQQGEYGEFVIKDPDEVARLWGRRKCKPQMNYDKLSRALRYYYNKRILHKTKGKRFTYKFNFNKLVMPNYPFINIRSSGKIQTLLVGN
# How it was run: as §1
# [8] = target: ETV6 (Homo sapiens, UniProt P41212 1-452)
# ETV6, sequence (P41212 whole entry): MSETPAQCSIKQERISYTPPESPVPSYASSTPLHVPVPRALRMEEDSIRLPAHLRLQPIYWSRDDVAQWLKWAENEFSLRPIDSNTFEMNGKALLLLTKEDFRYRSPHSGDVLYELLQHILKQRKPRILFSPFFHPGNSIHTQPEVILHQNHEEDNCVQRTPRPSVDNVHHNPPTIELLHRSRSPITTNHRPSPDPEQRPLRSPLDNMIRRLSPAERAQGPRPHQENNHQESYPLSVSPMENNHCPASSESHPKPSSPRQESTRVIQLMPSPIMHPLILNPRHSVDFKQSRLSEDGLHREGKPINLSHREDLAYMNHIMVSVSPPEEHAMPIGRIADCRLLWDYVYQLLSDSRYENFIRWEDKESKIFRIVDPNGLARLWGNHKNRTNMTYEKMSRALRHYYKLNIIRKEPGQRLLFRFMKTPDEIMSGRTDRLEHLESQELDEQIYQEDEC
# How it was run: as §1
Sequence,binding signal [1],binding signal [2],binding signal [3],binding signal [4],binding signal [5],binding signal [6],binding signal [7],binding signal [8]
TTTATG,"1.31 fold enrichment (6-mer frequency, TF over GST control)","1.36 fold enrichment (6-mer frequency, TF over GST control)","1.32 fold enrichment (6-mer frequency, TF over GST control)","1.29 fold enrichment (6-mer frequency, TF over GST control)","1.32 fold enrichment (6-mer frequency, TF over GST control)","1.29 fold enrichment (6-mer frequency, TF over GST control)","1.36 fold enrichment (6-mer frequency, TF over GST control)","1.33 fold enrichment (6-mer frequency, TF over GST control)"
TTACAA,"1.23 fold enrichment (6-mer frequency, TF over GST control)","1.1 fold enrichment (6-mer frequency, TF over GST control)","1.16 fold enrichment (6-mer frequency, TF over GST control)","1.22 fold enrichment (6-mer frequency, TF over GST control)","1.11 fold enrichment (6-mer frequency, TF over GST control)","1.17 fold enrichment (6-mer frequency, TF over GST control)","1.08 fold enrichment (6-mer frequency, TF over GST control)","1.09 fold enrichment (6-mer frequency, TF over GST control)"
TTCAGG,"1.15 fold enrichment (6-mer frequency, TF over GST control)","1.1 fold enrichment (6-mer frequency, TF over GST control)","1.12 fold enrichment (6-mer frequency, TF over GST control)","1.25 fold enrichment (6-mer frequency, TF over GST control)","1.15 fold enrichment (6-mer frequency, TF over GST control)","1.15 fold enrichment (6-mer frequency, TF over GST control)","1.1 fold enrichment (6-mer frequency, TF over GST control)","1.11 fold enrichment (6-mer frequency, TF over GST control)"
ATTTCA,"1.22 fold enrichment (6-mer frequency, TF over GST control)","1.16 fold enrichment (6-mer frequency, TF over GST control)","1.22 fold enrichment (6-mer frequency, TF over GST control)","1.28 fold enrichment (6-mer frequency, TF over GST control)","1.13 fold enrichment (6-mer frequency, TF over GST control)","1.25 fold enrichment (6-mer frequency, TF over GST control)","1.23 fold enrichment (6-mer frequency, TF over GST control)","1.27 fold enrichment (6-mer frequency, TF over GST control)"
GTTTCG,"1.38 fold enrichment (6-mer frequency, TF over GST control)","1.33 fold enrichment (6-mer frequency, TF over GST control)","1.15 fold enrichment (6-mer frequency, TF over GST control)","1.27 fold enrichment (6-mer frequency, TF over GST control)","1.27 fold enrichment (6-mer frequency, TF over GST control)","1.12 fold enrichment (6-mer frequency, TF over GST control)","1.32 fold enrichment (6-mer frequency, TF over GST control)","1.23 fold enrichment (6-mer frequency, TF over GST control)"
TATTGG,"1.2 fold enrichment (6-mer frequency, TF over GST control)","1.18 fold enrichment (6-mer frequency, TF over GST control)","1.23 fold enrichment (6-mer frequency, TF over GST control)","1.23 fold enrichment (6-mer frequency, TF over GST control)","1.19 fold enrichment (6-mer frequency, TF over GST control)","1.1 fold enrichment (6-mer frequency, TF over GST control)","1.17 fold enrichment (6-mer frequency, TF over GST control)","1.21 fold enrichment (6-mer frequency, TF over GST control)"
TACGTA,"1.3 fold enrichment (6-mer frequency, TF over GST control)","1.38 fold enrichment (6-mer frequency, TF over GST control)","1.42 fold enrichment (6-mer frequency, TF over GST control)","1.35 fold enrichment (6-mer frequency, TF over GST control)","1.15 fold enrichment (6-mer frequency, TF over GST control)","1.31 fold enrichment (6-mer frequency, TF over GST control)","1.37 fold enrichment (6-mer frequency, TF over GST control)","1.32 fold enrichment (6-mer frequency, TF over GST control)"
CTGTTC,"1.52 fold enrichment (6-mer frequency, TF over GST control)","1.31 fold enrichment (6-mer frequency, TF over GST control)","1.44 fold enrichment (6-mer frequency, TF over GST control)","1.29 fold enrichment (6-mer frequency, TF over GST control)","1.42 fold enrichment (6-mer frequency, TF over GST control)","1.52 fold enrichment (6-mer frequency, TF over GST control)","1.51 fold enrichment (6-mer frequency, TF over GST control)","1.44 fold enrichment (6-mer frequency, TF over GST control)"
CATCTT,"1.26 fold enrichment (6-mer frequency, TF over GST control)","1.28 fold enrichment (6-mer frequency, TF over GST control)","1.23 fold enrichment (6-mer frequency, TF over GST control)","1.03 fold enrichment (6-mer frequency, TF over GST control)","1.25 fold enrichment (6-mer frequency, TF over GST control)","1.17 fold enrichment (6-mer frequency, TF over GST control)","1.18 fold enrichment (6-mer frequency, TF over GST control)","1.25 fold enrichment (6-mer frequency, TF over GST control)"
